From PubChem
T cruzi growth-1: blocks T. cruzi growth in NIH3T3 culture | T. cruzi beta-gal in NIH3T3, GalScreen luminescence, 90 h | 77,000 compounds, 5.9% hits | inhibition, % at 8.34 µM | AID 624255;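 active = mean inhibition above about 93%, with at least 55% of replicates each passing it, limit read from the data, passing the limit was not always enough; inconclusive = only one of those two conditions holds; inactive = neither condition holds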
C diff growth: inhibitors of Clostridium difficile growth; Clostridium difficile clinical isolate growth, OD600, 24 h; hits give low values; growth activity, negative = inhibition, % at 16 µg/mL (by protocol); 86,000 compounds, 0.25% hits; AID 1259249;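 active = mean growth activity at or below -80% and every replicate also at or below -80%; inconclusive = mean at or below -80% but some replicate above -80%; inactive = mean growth activity above -80%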
T cruzi growth-2: Trypanosoma cruzi proliferation inhibition; 5,600 compounds, 72% hits; inhibition, % at 8.35 µM; AID 651739; T. cruzi beta-gal in NIH3T3, GalScreen luminescence, 90 h; shares compounds with T cruzi growth-1;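 active = mean replicate inhibition above about 95% and at least 55% of replicates individually reaching it, limit read from the data; inconclusive = only one of the two criteria is met; inactive = neither criterion is met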
T cruzi growth-3: inhibitors of T. cruzi proliferation; 5,600 compounds, 21% hits; T. cruzi beta-gal in NIH3T3, GalScreen luminescence, 90 h; inhibition, % at 2.09 µM; shares compounds with T cruzi growth-1;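 active = mean inhibition above about 95%, with at least 55% of replicates also reaching it, limit read from the data; inconclusive = meets just one of the two conditions; inactive = meets neither condition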
3T3 cytotox: NIH/3T3 (mouse) viability loss | shares compounds with T cruzi growth-1 | NIH/3T3 viability, CellTiter-Glo ATP luminescence, 90 h | 5,600 compounds, 14% hits | cytotoxicity (signal decrease), % at 8.35 µM;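 active = mean signal decrease across replicates above about 35% based on untreated-well scatter, with enough replicates individually passing, limit read from the data; inconclusive = no rule stated though some were filed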
3T3 cytotox 2: cytotoxicity in mouse NIH/3T3 fibroblasts; NIH/3T3 viability, CellTiter-Glo ATP luminescence, 90 h; shares compounds with T cruzi growth-1; 5,600 compounds, 56% hits; inhibition, % at 24.9 µM;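 active = mean loss of cell viability signal at or above a set limit, and enough replicates individually reaching it; inconclusive = meets only the mean limit or only the replicate share; inactive = meets neither condition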
A number is an active result; – = inactive; ? = inconclusive; · = not tested or not shown; ! = not confirmed by another sample. The full list was thinned out, with hits kept by preference.

SMILES	T cruzi growth-1	C diff growth	T cruzi growth-2	T cruzi growth-3	3T3 cytotox	3T3 cytotox 2
CO[C@@H]1CN(C)C(=O)c2ccc(NC(C)=O)cc2OC[C@H](C)N(C(=O)CN2CCOCC2)C[C@@H]1C	–	–	·	·	·	·
C[C@H](CO)N1C[C@H](C)[C@H](CN(C)Cc2ccc(-c3ccccc3)cc2)Oc2c(NC(=O)Nc3ccc4c(c3)OCO4)cccc2C1=O	–	–	·	·	·	·
CN(C)C(=O)c1ccc(-c2ccc([C@@H]3[C@@H](CO)N4CCCCN(C(=O)C5CCC5)C[C@H]34)cc2)cc1	–	–	·	·	·	·
N#C[C@@H]1[C@@H](c2ccccc2)[C@@H](CO)N1C(=O)c1cccnc1	–	–	·	·	·	·
C[C@H]1CN([C@@H](C)CO)S(=O)(=O)c2ccc(C#Cc3ccc(F)cc3)cc2O[C@H]1CN(C)CC1CC1	–	–	·	·	·	·
O=C(C[C@@H]1C[C@H]2c3cc(NC(=O)c4cccnc4)ccc3O[C@H]2[C@@H](CO)O1)NCc1ccccc1	–	·	·	·	·	·
COc1ccccc1C#Cc1ccc2c(c1)O[C@H](CN(C)Cc1ccncc1)[C@H](C)CN([C@@H](C)CO)S2(=O)=O	–	–	·	·	·	·
CCS(=O)(=O)N1CC2(CN(C(=O)Nc3c(C)noc3C)[C@@H](CO)c3c2c2ccc(OC)cc2n3C)C1	·	–	·	·	·	·
CCS(=O)(=O)N1CCCCN2[C@H](CO)[C@H](c3ccc(-c4ccccc4)cc3)[C@@H]2C1	–	–	·	·	·	·
O=C(O)C[C@@H]1C=C[C@@H](NC(=O)CCN2CCCCC2)[C@H](CO)O1	·	–	·	·	·	·
CCC(=O)N(C)C[C@H]1Oc2ncc(-c3ccccc3OC)cc2C(=O)N([C@@H](C)CO)C[C@@H]1C	–	–	·	·	·	·
Cc1ccc(S(=O)(=O)N(C)C[C@@H]2OCCCC[C@@H](C)Oc3ccc(NC(=O)Nc4ccccc4)cc3C(=O)N([C@H](C)CO)C[C@@H]2C)cc1	–	–	·	·	·	·
C/C=C/c1ccc([C@H]2[C@@H](CO)N(CC3CC3)C23CN(C(=O)c2ccc4c(c2)OCO4)C3)cc1	·	–	·	·	·	·
CO[C@H](CN(C)C(=O)Nc1ccc(Cl)cc1)[C@@H](C)CN(Cc1ccccc1Cl)[C@@H](C)CO	?	·	109	–	–	40
Cc1ccc(S(=O)(=O)Nc2ccc3c(c2)CC(=O)N([C@H](C)CO)C[C@@H](C)[C@@H](CN(C)Cc2ccccc2)O3)cc1	·	–	·	·	·	·
C[C@H]1CN([C@@H](C)CO)S(=O)(=O)c2ccc(C3=CCCC3)cc2O[C@@H]1CN(C)C(=O)c1ccc(F)cc1	·	–	·	·	·	·
COc1ccc(CN(C)C[C@H]2Oc3ccc(NS(=O)(=O)c4ccc(C)cc4)cc3CC(=O)N([C@@H](C)CO)C[C@@H]2C)cc1	104	–	110	–	–	–
COc1cccc(C#Cc2ccc3c(c2)[C@H]2[C@H](CCN2C(=O)c2ccccc2F)[C@H](CO)N3)c1	–	–	·	·	·	·
O=C(c1cccc(F)c1)N1CCCCN2[C@H](C1)[C@@H](c1ccc(-c3ccccc3)cc1)[C@@H]2CO	–	–	·	·	·	·
C[C@H](CO)N1C[C@H](C)[C@H](CN(C)Cc2ccc(C(F)(F)F)cc2)Oc2ccc(NC(=O)C3CC3)cc2CC1=O	–	–	·	·	·	·
C[C@@H]1CN([C@@H](C)CO)C(=O)c2cc(-c3ccncc3)cnc2O[C@H]1CN(C)C(=O)Cc1cccnc1	104	–	·	·	·	·
C[C@@H]1CCCCO[C@H](CN(C)S(=O)(=O)c2ccc(F)cc2)[C@H](C)CN([C@H](C)CO)C(=O)c2cc(NC(=O)Nc3cccc4ccccc34)ccc2O1	101	–	104	108	–	–
CN1c2ccc(Br)cc2[C@@H]2[C@@H](CCN2S(=O)(=O)c2cccc(F)c2)[C@H]1CO	?	–	106.2	–	–	34.6
C[C@H]1CN([C@@H](C)CO)S(=O)(=O)c2ccc(C#Cc3ccccc3F)cc2O[C@H]1CN(C)CC1CCOCC1	·	–	·	·	·	·
C[C@@H]1CCCCO[C@H](CN(C)C(=O)Nc2ccccc2)[C@@H](C)CN([C@@H](C)CO)C(=O)c2cc(NS(=O)(=O)c3ccc(Cl)cc3)ccc2O1	–	–	·	·	·	·
SMILES	T cruzi growth-1	C diff growth	T cruzi growth-2	T cruzi growth-3	3T3 cytotox	3T3 cytotox 2
C[C@H](CO)N1C[C@H](C)[C@@H](CN(C)Cc2ccccc2)Oc2cc(-c3cncnc3)ccc2S1(=O)=O	113.3	–	–	?	37.9	70.1
Cc1ccc(-c2ccc([C@@H]3[C@H]4CN(C(=O)Nc5cccc(F)c5)CCCCN4[C@H]3CO)cc2)cc1	99	–	100	108	47	104
COc1ccccc1-c1cnc2c(c1)C(=O)N([C@H](C)CO)C[C@@H](C)[C@H](CN(C)C(=O)CN(C)C)O2	–	–	·	·	·	·
C[C@H](O)C#Cc1ccc2c(c1)O[C@@H](CN(C)Cc1ccc(-c3ccccc3)cc1)[C@H](C)CN([C@H](C)CO)S2(=O)=O	–	–	·	·	·	·
C[C@H]1CN([C@@H](C)CO)S(=O)(=O)c2ccc(-c3cccc(F)c3)cc2O[C@H]1CN(C)S(C)(=O)=O	138	–	102	–	–	52
COc1ccc2c3c(n(C)c2c1)[C@H](CO)N(C(=O)CN1CCOCC1)CC31CN(C(=O)C2CC2)C1	·	–	·	·	·	·
COc1cccc(S(=O)(=O)N2C[C@@H](O)COC[C@@H]3O[C@H](CC(=O)N4CCN(c5ccccc5)CC4)CC[C@H]32)c1	–	–	·	·	·	·
COc1ccc2c3c(n(C)c2c1)[C@H](CO)NCC31CN(C(=O)CC2CC2)C1	·	–	·	·	·	·
C[C@@H]1CN([C@H](C)CO)C(=O)c2cccc(NC(=O)c3nc4ccccc4s3)c2O[C@@H]1CN(C)Cc1ccc(C(=O)Nc2ccccc2N)cc1	–	·	·	·	·	·
COc1ccc(S(=O)(=O)N(C)C[C@@H]2Oc3cc(-c4ccccc4OC)ccc3S(=O)(=O)N([C@H](C)CO)C[C@@H]2C)cc1	127	–	110	–	–	63
COC(=O)C[C@@H]1C=C[C@@H](NC(=O)c2ccccc2)[C@@H](CO)O1	–	·	·	·	·	·
O=C(C1CC1)N1CCCCN2[C@H](CO)[C@H](c3ccc(C#CC4CC4)cc3)[C@H]2C1	–	–	·	·	·	·
C[C@@H]1CN([C@@H](C)CO)S(=O)(=O)c2ccc(C#CC(C)(C)O)cc2O[C@H]1CN(C)Cc1ccc(-c2ccccc2)cc1	118	–	–	113	116	107
C[C@@H]1CCCCO[C@@H](CN(C)Cc2ccccc2)[C@@H](C)CN([C@H](C)CO)C(=O)c2cc(NC(=O)C3CCCCC3)ccc2O1	–	–	·	·	·	·
C[C@@H]1CN([C@H](C)CO)S(=O)(=O)c2ccc(C#Cc3ccccc3)cc2O[C@@H]1CN(C)C(=O)Cc1ccccn1	?	–	108.6	–	–	58.5
C[C@@H]1CN([C@@H](C)CO)S(=O)(=O)c2ccc(-c3cccc(F)c3)cc2O[C@@H]1CN(C)C	–	–	·	·	·	·
